# Measured values published in PubChem BioAssay.
# The source made the active and inactive calls. Unless noted, no rule for the calls is given here.
# Experiments:
# [1] = test system: XIP peptide (Xip251-270) binding; assay: XIP fragment 251-270 binding compounds – biochemical, small-molecule microarray, fluorescence 635/667 nm, 0.1 µg/mL protein, primary screen (AID 1182); details: fluorescent protein binding, 635 nm, higher = more signal, called active from +8 up or from −8 down
# XIP peptide (Xip251-270) = assay: compounds binding XIP fragment 251-270 – biochemical, small-molecule microarray, fluorescence 635/667 nm, 0.5 µg/mL protein, primary screen (AID 1183); details: fluorescence 635 nm, higher = more signal
# [2] = blood-stage malaria parasite viability loss – strain 3D7, DAPI fluorescence, 100 nL, primary screen (AID 1184);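 also: parasites grown inside human red blood cells in medium with human serum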; details: P. falciparum 3D7 growth, 3 d, higher = more signal
# [3] = molecular target: Homeobox protein Hox-A13 (Mus musculus) (UniProt Q62424); assay: disruptors of Hoxa13 oligonucleotide interaction – biochemical, fluorescence polarization, labeled oligonucleotide, primary screen (AID 1185); details: Hoxa13:DNA binding, 15 min, higher = more signal, called active from +8 up or from −8 down
# [4] = blockers of DNA damage checkpoint Chk1 activation – imaging, HeLa, hydroxyurea, phospho-Chk1 antibody, percent positive cells, primary screen (AID 1186); details: hydroxyurea-induced phospho-Chk1 immunofluorescence imaging, higher = more signal
# [5] = blockers of DNA damage checkpoint Chk1 activation – imaging, HeLa, hydroxyurea, phospho-Chk1 nuclear intensity, primary screen (AID 1187); details: hydroxyurea-induced phospho-Chk1 immunofluorescence imaging, higher = more signal
# Homeobox protein Hox-A13 (Mus musculus), sequence (Q62424 whole entry, looked up): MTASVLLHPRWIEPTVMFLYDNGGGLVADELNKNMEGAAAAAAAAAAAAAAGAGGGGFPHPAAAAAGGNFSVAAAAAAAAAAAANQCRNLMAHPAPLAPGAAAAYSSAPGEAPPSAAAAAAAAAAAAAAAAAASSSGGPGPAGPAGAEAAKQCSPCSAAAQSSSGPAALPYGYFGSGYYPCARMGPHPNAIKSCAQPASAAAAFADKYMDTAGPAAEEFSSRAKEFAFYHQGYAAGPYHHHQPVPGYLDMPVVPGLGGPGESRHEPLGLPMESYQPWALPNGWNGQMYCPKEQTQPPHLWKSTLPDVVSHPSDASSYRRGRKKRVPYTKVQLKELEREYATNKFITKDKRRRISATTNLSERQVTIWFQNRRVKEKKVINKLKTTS
SMILES,composite z-score [1],composite z-score (XIP peptide (Xip251-270)),z-score [2],z-score [3],z-score [4],z-score [5]
[N-]=[N+]=Nc1ccccc1C[C@@]1(C(N)=O)N=C(c2ccc(OCCCO)cc2)O[C@@H]1c1ccccc1N=[N+]=[N-],1.28 (inactive),0.763,-2.67,-5.05 (inactive),-0.0618 (inactive),0.233 (inactive)
C=CCC(OC(C)=O)[C@@H]1[C@@H](N(Cc2ccc(-c3cccc(C(F)(F)F)c3)o2)C(=O)c2ccc(-c3ccccc3)cc2)c2cc(OCCCO)ccc2N1C(=O)Cc1ccc2ccccc2c1 (stereo not given in full),-0.186 (inactive),-0.738,-0.694,-1.1 (inactive),0.345 (inactive),0.291 (inactive)
CCOC(=O)C1=C[C@@H](C(C)(C)C)N(S(=O)(=O)c2ccc(C)cc2)[C@H]1c1cccc2ccccc12,-0.247 (inactive),0.236,-1.93,0.961 (inactive),0.721 (inactive),0.521 (inactive)
C=C[C@@H](OC)[C@H](OC(=O)Nc1ccc(OC)cc1)c1ccc(O)c(F)c1,0.65 (inactive),0.741,-0.825,-2.8 (inactive),-0.528 (inactive),-1.17 (inactive)
COCCCNC(=O)[C@@]1(CCC(=O)OC(C)(C)C)N=C(c2ccc(OCCCO)cc2)O[C@H]1c1ccccc1N=[N+]=[N-],3.51 (inactive),0.476,-2.39,-4.09 (inactive),0.739 (inactive),1.43 (inactive)
O=C(c1ccccc1)N1C(=O)[C@]2(Cc3ccccc31)N=C(c1ccc(OCCCO)cc1)O[C@@H]2c1ccccc1,0.409 (inactive),0.387,-1.87,-5.04 (inactive),0.546 (inactive),0.796 (inactive)
CCOC(=O)C[C@H]1[C@H](OC(=O)Cc2ccc3c(c2)OCO3)[C@@H](NC(=O)C2CCCCC2)c2cc(OCCCO)ccc2N1C(=O)c1ccccc1,-0.137 (inactive),0.514,-0.201,-3.57 (inactive),-0.296 (inactive),-0.176 (inactive)
NC(=O)[C@H]1[C@@H]2C(=O)O[C@@H](c3ccccc3)[C@@H](c3ccccc3)N2[C@@H](c2ccc(OCCO)cc2)[C@]12C(=O)Nc1ccc(C#CCCO)cc12,0.32 (inactive),0.357,0.358,-4.68 (inactive),-0.317 (inactive),-0.838 (inactive)
CC(C)c1ccc(NN2C(C(O)c3ccc(F)cc3)C=CC3C(=O)N(c4ccccc4)C(=O)C32)cc1 (stereo not given),0.344 (inactive),0.774,-0.344,-1.93 (inactive),0.51 (inactive),0.374 (inactive)
[N-]=[N+]=Nc1ccccc1[C@@H]1OC(c2ccc(OCCCO)cc2)=N[C@]1(Cc1ccccc1)C(=O)N1CCCCC1,3.82 (inactive),0.806,-2.38,-4.3 (inactive),-0.23 (inactive),-0.606 (inactive)
CCCCC(CC)C(O)C1C=CC2C(=O)N(c3ccccc3)C(=O)C2N1Nc1ccc(C#N)cc1 (stereo not given),0.742 (inactive),0.784,0.128,-1.83 (inactive),-0.185 (inactive),-0.153 (inactive)
Cc1ccc(NN2C(C(O)c3c(F)cccc3Cl)C=CC3C(=O)N(C4CCCCC4)C(=O)C32)cc1 (stereo not given),-0.391 (inactive),0.696,-0.216,-3.84 (inactive),-0.0771 (inactive),-0.369 (inactive)
NC(=O)[C@@]1(Cc2ccccc2)COC(c2ccc(OCCCO)cc2)=N1,0.198 (inactive),-0.959,0.0597,-2.25 (inactive),0.279 (inactive),0.382 (inactive)
O=C1N(Cc2ccccc2)c2ccccc2C[C@]12N=C(c1ccc(OCCCO)cc1)O[C@@H]2c1ccccc1,-0.12 (inactive),0.59,-2.37,-3.59 (inactive),-0.0747 (inactive),-0.154 (inactive)
Cc1ccc(S[C@]2(C(=O)NCC(F)(F)F)CC(=O)N(Cc3cc(C(F)(F)F)cc(C(F)(F)F)c3)[C@@H]2c2ccc(CO)cc2)cc1,-0.491 (inactive),0.584,1.2,-1.71 (inactive),0.0254 (inactive),0.474 (inactive)
COCCOC(=O)N1C(=O)[C@@]2(c3ccccc31)[C@H](C(=O)NC[C@H](O)c1ccccc1)[C@H]1C(=O)O[C@H](c3ccccc3)[C@H](c3ccccc3)N1[C@@H]2c1ccc(O)cc1,0.26 (inactive),0.819,-1.02,-3.48 (inactive),0.326 (inactive),0.653 (inactive)
[N-]=[N+]=Nc1ccccc1C[C@]1(C(=O)O)COC(c2ccc(OCCCO)cc2)=N1,1.09 (inactive),0.907,-1.54,-4.69 (inactive),0.0118 (inactive),0.0756 (inactive)
CCCCC(CC)C(O)C1C=CC2C(=O)N(c3ccccc3)C(=O)C2N1Nc1ccccc1F (stereo not given),0.634 (inactive),0.0509,-0.579,-2.25 (inactive),0.322 (inactive),0.195 (inactive)

SMILES,composite z-score [1],composite z-score (XIP peptide (Xip251-270)),z-score [2],z-score [3],z-score [4],z-score [5]
O=C1[C@H]2C=C(I)[C@H](C[C@@H]2OCCOCCO)[C@@]12CO2,0.0014 (inactive),-0.0714,0.79,0.122 (inactive),0.363 (inactive),0.401 (inactive)
C=CC[C@]1(C(=O)N2CCOCC2)COC(c2ccc(OCCCO)cc2)=N1,0.627 (inactive),0.879,-0.813,-6.97 (inactive),-0.374 (inactive),-0.0405 (inactive)
COCCOC(=O)N1C(=O)[C@@]2(c3cc(C#CCCO)ccc31)[C@H](c1ccc(OCCO)cc1)N1[C@H](c3ccccc3)[C@H](c3ccccc3)OC(=O)[C@H]1[C@@H]2C(=O)Nc1nc2ccccc2s1,0.514 (inactive),0.509,0.335,0.838 (inactive),-0.0639 (inactive),-0.355 (inactive)
CC[C@@H]1C=C(C(=O)O)[C@H](c2ccc(C#N)cc2)N1S(=O)(=O)c1ccc(C)cc1,0.377 (inactive),-0.172,1.91,-4.62 (inactive),0.208 (inactive),-0.0106 (inactive)
O=C1C2C=CC(C(O)C3CC=CCC3)N(Nc3ccccc3)C2C(=O)N1c1ccccc1 (stereo not given),0.767 (inactive),0.748,-0.653,-3.25 (inactive),0.639 (inactive),0.201 (inactive)
O=c1cccc(-c2ccc([N+](=O)[O-])cc2)o1,0.164 (inactive),-0.163,-0.799,-0.755 (inactive),-0.419 (inactive),-0.202 (inactive)
NC(=O)NCC#Cc1ccc2c(c1)[C@]1(C(=O)N2)[C@H](c2ccccc2OCCO)N2[C@H](c3ccccc3)[C@H](c3ccccc3)OC(=O)[C@H]2[C@@H]1C(=O)NC[C@H](O)c1ccccc1,0.427 (inactive),0.209,-0.521,-3.58 (inactive),-0.552 (inactive),-0.793 (inactive)
COC(=O)C1=CC(CCCO)=CC(c2cccs2)N(Cc2cccc(OC(F)(F)F)c2)C=C1C(=O)OC (stereo not given),0.348 (inactive),0.706,-1.78,-7.24 (inactive),0.128 (inactive),0.39 (inactive)
C=C(/C(=C/C[C@H](OC(=O)c1ccncc1)c1ccc(CO)o1)c1cnc2ccccc2c1)C(C)C,0.276 (inactive),0.647,-0.137,-5.42 (inactive),-0.282 (inactive),-0.39 (inactive)
CCOC(=O)C[C@H]1[C@H](OC(=O)c2ccc(C(=O)c3ccccc3)cc2)[C@@H](NC(=O)c2ccc3ccccc3n2)c2cc(OCCCO)ccc2N1C(=O)Cc1ccc(OC)cc1,-0.667 (inactive),-0.219,-2.69,-0.833 (inactive),-0.824 (inactive),-0.835 (inactive)
CC(CO)N1C(=O)[C@@H]2[C@H]3C(=O)OCC=C[C@H]3OC23C=CCN(Cn2nnc4ccccc42)C(=O)[C@@H]13 (stereo not given in full),-0.0787 (inactive),-1.27,0.212,-3.47 (inactive),0.612 (inactive),0.424 (inactive)
COc1ccccc1CN1C(=O)c2ccccc2[C@](Cc2ccccc2I)(C(=O)O)[C@@H]1c1ccc(CO)cc1,0.382 (inactive),0.798,-0.0897,-5.51 (inactive),-0.138 (inactive),0.142 (inactive)
CC(CO)N1C(=O)[C@]2(C)C3C(=O)OCCC/C=C\[C@H]3OC23C=CCN(c2ccc(Cl)cc2)C(=O)[C@@H]13 (stereo not given in full),-0.356 (inactive),0.725,0.416,-3.59 (inactive),0.0747 (inactive),0.651 (inactive)
CCCC[C@@H](O)C1=C(COC)C[C@H]2C(=O)N(Cc3ccccc3)C(=O)[C@H]2[C@H]1CO,1.47 (inactive),0.782,0.553,-4.13 (inactive),-0.187 (inactive),0.274 (inactive)
CCOC(=O)C[C@H]1[C@H](OC(=O)c2ccc(C(=O)c3ccccc3)cc2)[C@@H](NC(=O)c2ccc(-c3ccccc3)cc2)c2cc(OCCCO)ccc2N1C(=O)Cc1ccc(OC)cc1,-0.555 (inactive),-0.187,-0.75,-1.41 (inactive),0.0183 (inactive),0.25 (inactive)
COc1ccc([Si](C)(C)[C@H]2[C@H](CC(=O)N3CCC[C@H]3CO)O[C@@]3(C(=O)N(Cc4ccc(N5CCOC5=O)cc4)c4ccccc43)[C@@H]2C)cc1,0.214 (inactive),0.719,-0.738,-3.99 (inactive),0.222 (inactive),0.0857 (inactive)
NCCCCCCNC(=O)[C@@H]1C[C@@H]2C(=O)N[C@@H](CCCCN)C(=O)N2[C@@H]1c1ccc(O)cc1,2.07 (inactive),0.739,-0.978,-1.72 (inactive),-0.546 (inactive),-0.123 (inactive)
